Screens as filed in PubChem.
ANO1 block: mouse TMEM16A channel inhibition, primary screen; Q8BHY3; HEK293 TMEM16A/YFP iodide influx fluorescence, ionomycin; normalized B-score (activity score, 25-100; higher = stronger inhibition) at 10 µM; hit rate 1.2% among 310,000; AID 588511;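 active means ratio plate-corrected score three or more library SD toward inhibition, starting fluorescence score within five deviations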;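 further: score derived from kinetic fluorescence span divided by baseline fluorescence per well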
CHT PAM: allosteric activators of human choline transporter CHT. AID 488977. B-score at 10 µM. CHT-expressing cells, membrane potential dye, choline EC20; stronger effect = higher value; LV-AA mutant CHT in HEK293 cells. hit rate 0.49% among 310,000;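 active means initial fluorescence not abnormally high and integrated response B-score, plate-corrected, over 3 SD above library mean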
ANO1 activ: activates or potentiates the mouse TMEM16A chloride channel. Q8BHY3. HEK293 TMEM16A/YFP-H148Q/I152L, iodide quench fluorescence; stronger effect = lower value. B-score at 10 µM. hit rate 0.3% among 340,000. AID 623877;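 active means fluorescence-ratio B-score plate-corrected deviation score at least 3 library SD below zero, with starting fluorescence score within 5 deviations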;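 further: channel opened by trigger with iodide after compound preincubation; score built on the fluorescence ratio of max minus min over baseline; more negative score means more quench and so TMEM16A activation or potentiation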
Kir21 inh: inhibitors of mouse Kir2.1 inward-rectifier potassium channel. P35561. HEK293-Kir2.1, FluxOR thallium flux fluorescence; stronger effect = lower value. B-score at 10 µM. hit rate 0.85% among 310,000;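 active means fluorescence ratio B-score at or below minus 3 SD of library scores, with starting-brightness B-score within 2 SD, cut at about -4.2 in these data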;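 further: channel flux triggered by added potassium and thallium sulfate stimulus; B-score of peak minus minimum fluorescence over baseline after thallium stimulus; more negative B-score means stronger Kir2.1 block with less thallium influx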
GPR7 antagonist: blocks human GPR7 receptor signaling. P48145. GPR7-expressing cells, fluorescence antagonist assay. inhibition, % at 4.4 µM. hit rate 1.1% among 290,000. AID 1861; in the data active means inhibition above about 16%, passing the limit was not always enough;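 further: cells stimulated with the agonist NPW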
Target sequence (P48145 whole entry, looked up): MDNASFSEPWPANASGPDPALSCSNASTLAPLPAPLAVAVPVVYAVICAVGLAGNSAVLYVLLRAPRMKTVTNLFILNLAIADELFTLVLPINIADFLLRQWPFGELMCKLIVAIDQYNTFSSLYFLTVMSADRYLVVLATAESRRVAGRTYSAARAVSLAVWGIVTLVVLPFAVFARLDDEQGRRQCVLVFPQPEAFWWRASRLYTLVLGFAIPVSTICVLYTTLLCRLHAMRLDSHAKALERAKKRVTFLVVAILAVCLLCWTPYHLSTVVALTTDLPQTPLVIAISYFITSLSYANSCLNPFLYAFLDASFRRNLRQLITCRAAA
CHT inh: inhibitors of human choline transporter CHT. Q9GZV3. CHT-expressing cells, membrane potential dye, choline response; stronger effect = lower value. B-score at 10 µM. hit rate 0.86% among 310,000. AID 488975;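 active means B-score over 3 SD under the library average, and starting fluorescence ratio not unusually high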;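 further: choline stimulus applied at its EC90 after an EC20 pre-addition; B-score computed on integrated fluorescence ratio after choline addition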
hERG ctr: counter-screen for Kir2.1 inhibitors: effect on human hERG; hERG-expressing cells, thallium flux; shares compounds with Kir21 inh; AID 2236; hit rate 20% among 320; inhibition, % at 10 µM;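 further: host cells are CHO cells stably expressing hERG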
KCNK9 spec: selectivity of Kir2.1 inhibitors: effect on human KCNK9; shares compounds with Kir21 inh; inhibition, % at 10 µM; hit rate 5% among 320; KCNK9-expressing cells, ion flux inhibition
Kir21 ephys inh: inhibitors of mouse Kir2.1 potassium channel; shares compounds with Kir21 inh; Kir2.1 cells, automated patch-clamp current inhibition; inhibition, % at 25 µM; hit rate 71% among 320; AID 463252
GPR7 antag conf: confirmation of human GPR7 antagonists | inhibition, % at 4.4 µM | shares compounds with GPR7 antagonist | GPR7-expressing cells, calcium fluorescence antagonist mode | AID 1952 | hit rate 52% among 2,400; in the data active means inhibition above about 24%;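 further: stimulated with the GPR7 agonist NPW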
MCHR1 antagonist: antagonizes human MCHR1, a GPR7 antagonist counter-screen; shares compounds with GPR7 antagonist; MCHR1-expressing cells, fluorescence antagonist assay; inhibition, % at 4.4 µM; hit rate 62% among 2,400; in the data active means inhibition above about 22%
Hits are given with their value; 0 = inactive; - = no result shown; + = active, no number. In the library only some 3.7% were active in any assay of this set; here they are far more common. Unless noted, how the calls were made is not given here.

SMILES	ANO1 block	CHT PAM	ANO1 activ	Kir21 inh	GPR7 antagonist	CHT inh	others
CC(C)OC(=O)C1C2c3ccccc3C(c3ccccc32)C1C(=O)O (configuration not stated)	0	0	0	0	0	0
CCOc1ccc(NC(=O)c2c(O)[nH]c(=O)[nH]c2=O)cc1	0	0	0	0	-	0
COc1cc2[nH]c(C(=O)N3CCC4(CC3)OCCO4)cc2c(OC)c1OC	0	0	0	0	0	0
Cc1cc(C)n(CCOC(=O)C2C(C=C(Cl)Cl)C2(C)C)n1 (configuration not stated)	0	0	0	-9.8	0	0	hERG ctr=0;KCNK9 spec=0;Kir21 ephys inh=41%
C#CCN[C@H](C)Cc1ccccc1	0	0	0	-	-	0
CNCC(O)c1cccc(OC(=O)c2ccccc2C)c1 (configuration not stated)	0	0	0	0	23.5	0
Clc1ccc(N2CC2c2ccncc2)cc1 (configuration not stated)	0	0	0	0	0	0
CCCCn1c(=O)c(C(=O)Nc2nnc(C(C)C)s2)c(O)c2ccccc21	0	0	-	0	0	0
CCOC(=O)C(O)(c1ccc(N(C)C(=O)c2ccc(Cl)c(Cl)c2)cc1)C(F)(F)F (configuration not stated)	0	0	0	0	0	0
CSc1ccc(CNC(C)C(O)c2ccccc2)cc1 (configuration not stated)	0	0	0	-5.52	0	0
BrCC(Br)(Br)Br	-	-	0	-	-	-
CCOc1ccc(Cl)cc1CNCCc1ccc(F)cc1	0	0	0	-6.4	33	0	hERG ctr=0;KCNK9 spec=0;Kir21 ephys inh=57%;GPR7 antag conf=30;MCHR1 antagonist=29
COc1ccc(-c2nn(CCC#N)cc2C(=O)Nc2ccc(C(C)=O)cc2)cc1[N+](=O)[O-]	0	0	0	0	0	0
COc1cc2c(cc1OC)C13CCN4CC5=CCOC6CC(=O)N2C1C6C5C3C4 (configuration not stated) (tested in a mixture with another compound)	-	-	0	-	-	-
COc1cccc(C(=O)C2CN(C)CC2c2ccc(Cl)cc2)c1 (configuration not stated)	0	0	0	-7.1	0	0	hERG ctr=46%;KCNK9 spec=0;Kir21 ephys inh=25%
CCCCCSc1cc(OC)c(CCN)cc1OC	0	0	0	-6.2	0	0	hERG ctr=0;KCNK9 spec=0;Kir21 ephys inh=26%
N#Cc1ccc(NC(=O)CN2CCCCCC2)cc1Cl	0	0	0	0	0	0
Cc1cc(OC(=O)c2cccs2)c2c3c(c(=O)oc2c1)CCCC3	0	0	0	0	0	0
CN1/C(=C\C=Nc2ccccc2)C(C)(C)c2ccccc21	0	0	0	0	0	0
Cc1nc2cc(C(F)(F)F)ccc2n1C1CCN(Cc2nnnn2Cc2cccs2)CC1	0	0	0	0	32	0	GPR7 antag conf=47;MCHR1 antagonist=38
OCC1CN1C1CCCCC1 (configuration not stated)	-	-	0	-	-	-
CN(C)/C=C1/C(=O)NC(=O)N(CCNc2ncc(C(F)(F)F)cc2Cl)C1=O	0	0	0	0	0	0
CC(=O)Nc1nnc(CCN(CCc2nnc(NC(C)=O)s2)[N+](=O)[O-])s1	0	0	0	0	32	0	GPR7 antag conf=0;MCHR1 antagonist=0
Cc1nc(C)c(C(=O)NN=Cc2ccc(N(CCCl)CCCl)cc2)s1	-	-	0	-	-	-
O=C(NC(=O)c1c(F)cccc1F)Nc1cc(Cl)c(F)c(Cl)c1F	0	0	0	0	+	0
SMILES	ANO1 block	CHT PAM	ANO1 activ	Kir21 inh	GPR7 antagonist	CHT inh	others
O=C(O)c1ccc(-[n+]2c(-c3ccccc3)cc(-c3ccccc3)cc2-c2ccccc2)cc1	0	0	0	0	-	0
CC1CCC(C(C)C)C(OC(=O)Cn2c(COc3ccccc3)[n+](C)c3ccccc32)C1 (configuration not stated)	0	0	0	-16.6	58.3	0
COC(=O)C(O)(c1ccc(N(C)C(=O)c2ccc(Cl)c(Cl)c2)cc1)C(F)(F)F (configuration not stated)	0	0	0	0	33	0	GPR7 antag conf=30;MCHR1 antagonist=0
Cc1ccc(N2C(=O)NC(=O)/C(=C\c3ccoc3)C2=O)cc1	0	0	-4.6	0	0	0
CC(C)NC(=O)Cn1cc(C(=O)c2ccccc2F)c2ccccc21	0	0	-5.29	0	0	0
CCOc1cc2c(cc1OCC)-n1cccc1C(c1ccc(C(C)C)cc1)NC2 (configuration not stated)	0	0	0	0	36	0	GPR7 antag conf=34;MCHR1 antagonist=62
O=C(c1cc2c(s1)CCCCCC2)N1CCC2(CC1)OCCO2	0	0	0	0	0	0
COc1ccc(S(=O)(=O)N2CCOCC2)cc1NC(=O)COC(=O)Cc1ccccc1	-	-	0	-	-	-
CCOC(=O)c1cnc(SCc2ccc(Cl)c(Cl)c2)nc1N1CC1	-	-	0	-	-	-
CCN1C(=O)C(=Cc2ccc(N3CCOCC3)o2)C(=O)N(CC)C1=S	0	0	-5.5	0	0	0
C=CCN1C(=O)NC(=O)/C(=C/c2c(CCN(C)C(=O)c3ccccc3)cc3c(c2OC)OCO3)C1=O	0	0	0	0	0	0
CN1/C(=C\C=C\C2=[N+](C)c3ccc4ccccc4c3C2(C)C)C(C)(C)c2ccccc21	0	0	-	-	87	0	GPR7 antag conf=102;MCHR1 antagonist=104
O=C1NC(=S)N(c2ccc(F)cc2)C(=O)/C1=C\c1ccoc1	-	-	0	-	0	-
CCOC(=O)c1ccc(NC(=O)c2c(O)[nH]c(=O)[nH]c2=O)cc1	0	0	0	0	48.0	0
CC1(C)CSC(=NCc2ccccc2)N1	0	0	-6.4	0	87	0	GPR7 antag conf=96;MCHR1 antagonist=102
O=C(C[N+]12CCN(CC1)CC2)NCCc1ccc(Cl)cc1Cl	0	0	0	0	0	0
Clc1ccc(COC(Cn2ccnc2)c2ccc(Cl)cc2Cl)cc1 (configuration not stated)	0	0	0	0	31	0	GPR7 antag conf=59;MCHR1 antagonist=62
CNc1ccc2nc3ccccc3[n+](C)c2c1	0	0	-5.03	0	0	0
COc1ccc(C(=O)C2CN(C)CC2c2ccc(Cl)cc2)cc1 (configuration not stated)	0	0	0	-6.4	0	0	hERG ctr=51%;KCNK9 spec=0;Kir21 ephys inh=0
